Drawing on PubChem BioAssay (Tox21), this text covers Potency and outcome for seven compounds.

A short description of assay [1]: Nuclear factor erythroid 2-related factor 2/antioxidant responsive element (Nrf2/ARE) small molecule agonists: qHTS cell viability counter screen in human keratinocytes (AID 1919968; active means well fitted curve in the direction sought with a large enough effect in the repeat runs; an effect the other way counts as inactive or inconclusive; further: nearly all actives have a fitted effect of over 55% in size). The gist of the method: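 Seed 1,500 KeratinoSens cells per well, then incubate 5 h at 37 C/5% CO2. Add compounds in DMSO and incubate 23 h. Add CellTiter-Fluor, wait 1 h and read fluorescence.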

A short description of assay [2]: Nuclear factor erythroid 2-related factor 2/antioxidant responsive element (Nrf2/ARE) small molecule agonists: luciferase reporter gene qHTS assay in human keratinocytes (AID 1919969). Further: nearly all actives have a fitted effect of over 35% in size. Further: potency means the concentration at half of the fitted maximal effect.
The target in assay [3] is Gonadotropin-releasing hormone receptor (Homo sapiens) (UniProt P30968). Nature of the assay: Human gonadotropin-releasing hormone receptor (GnRHR) small molecule agonists, calcium flux assay in GnRHR-HEK293 cells (AID 1920063). Further: nearly all actives have a fitted effect of over 35% in size. The gist of the method:
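Cells: HEK293 stably expressing human GnRHR. Steps: overnight (18 h) culture, 1 h calcium dye loading at 37 C, compound addition, kinetic fluorescence read at 480/540 nm. Each compound tested at 15 concentrations in triplicate.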

The target of assay [4] is KiSS-1 receptor (Homo sapiens) (UniProt Q969F8). The experiment in a line: Human kisspeptin (KISS1R) small molecule agonists, calcium flux assay in KISS1R-HEK293 cells (AID 1920064; active means well fitted curve in the direction sought with a large enough effect in the repeat runs; an effect the other way counts as inactive or inconclusive). The gist of the method: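 Cells plated and incubated 18 h; dye added, 1 h at 37 C; compounds in DMSO pinned in; signal read at 480/540 nm every second for 3 min. Each compound tested at 15 concentrations in triplicate.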
Sequence of KiSS-1 receptor (Homo sapiens) (Q969F8 whole entry, looked up): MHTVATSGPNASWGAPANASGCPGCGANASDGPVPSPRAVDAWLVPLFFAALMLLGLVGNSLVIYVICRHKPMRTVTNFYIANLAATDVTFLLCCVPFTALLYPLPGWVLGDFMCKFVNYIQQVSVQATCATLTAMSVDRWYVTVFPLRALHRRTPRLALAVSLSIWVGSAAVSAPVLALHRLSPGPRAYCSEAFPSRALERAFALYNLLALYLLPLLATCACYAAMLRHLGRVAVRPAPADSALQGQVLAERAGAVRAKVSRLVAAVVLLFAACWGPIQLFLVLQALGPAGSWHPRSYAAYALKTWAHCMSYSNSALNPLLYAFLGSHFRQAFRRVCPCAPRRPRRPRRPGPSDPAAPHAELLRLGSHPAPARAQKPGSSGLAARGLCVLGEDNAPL

Assay [5] in a line: G protein-coupled receptor (GPCR) small molecule agonists, calcium flux assay: HEK293 wild type cell line counter screen (AID 1920065). The gist of the method:
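Counter-screen of the Tox21 10K library for non-specific calcium release: dye-loaded cells received compounds in DMSO and were monitored by kinetic fluorescence (480/540 nm, 3 min). Fifteen concentrations, run in triplicate.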

Assay [6] is described as follows: p53 small molecule agonists, cell-based qHTS assay with human liver microsomes (AID 1963577). The gist of the method:
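Compounds act here after metabolic activation: human liver microsomes and NADPH, both at 0.5 mg/mL final, were co-added to p53RE-bla cells. Incubation ran 16 h at 37 C, followed by LiveBLAzer detection.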

Assay [7] can be described thus: p53 small molecule agonists, cell-based qHTS assay with rat liver microsomes (AID 1963578). The gist of the method:
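Read-out is beta-lactamase reporter fluorescence (LiveBLAzer, 2 h, room temperature, dark) in p53RE-bla cells treated 16 h at 37 C with compound, rat liver microsomes and NADPH, both 0.5 mg/mL final.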

The nature of assay [8]: p53 small molecule agonists, cell-based qHTS assay with human liver microsomes: qHTS cell viability counter screen (AID 1963579). Further: nearly all actives have a fitted effect of over 45% in size. Further: potency means the concentration at half of the fitted maximal effect. The gist of the method: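 Cells carrying the p53 response-element beta-lactamase reporter are treated for 16 h at 37 C with test compounds in the presence of human liver microsomes and NADPH (both 0.5 mg/mL final); ATP-based CellTiter-Glo luminescence then reports viability.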

Assay [9] in a line: p53 small molecule agonists, cell-based qHTS assay: qHTS cell viability counter screen (AID 1963581). Further: nearly all actives have a fitted effect of over 45% in size. The gist of the method: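 Cells: HCT-116 with p53 response element-driven beta-lactamase. Treatment: 16 h, 37 C, compounds in DMSO. Read: CellTiter-Glo luminescence after 30 min RT.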
A short description of assay [10]: p53 small molecule agonists, cell-based qHTS assay (AID 1963582; active means well fitted activation curve with a large enough effect in the signal ratio in the repeat runs, not every such curve was filed as active; the % refers to the signal ratio). The gist of the method:
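Quantitative HTS in p53RE-bla cells: after a 5 h settling period, compounds delivered in DMSO were left on cells for 16 h at 37 C, and reporter induction was measured as fluorescence following 2 h substrate loading.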

Assay [11] addresses 5-hydroxytryptamine receptor 2A (Homo sapiens) (UniProt P28223). Nature of the assay: 5-hydroxytryptamine receptor 2A (HTR2A) small molecule agonists, cell-based qHTS assay (AID 1963587). Further: nearly all actives have a fitted effect of over 30% in size. The gist of the method: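 Kinetic calcium-flux fluorescence (2 min, 1 sec intervals) after compound addition in agonist mode. HTR2A-CHO cells were cultured 18 h, then dye-loaded 1 h at 37 C.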

Assay [12] concerns the target Muscarinic acetylcholine receptor M1 (Homo sapiens) (UniProt P11229). Nature of the assay: Cholinergic receptor muscarinic 1 (CHRM1) small molecule antagonists, cell-based qHTS assay (AID 1963588). Further: nearly all actives have a fitted effect of over 40% in size. The gist of the method: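 CHRM1-CHO calcium-flux assay, antagonist mode. Cells were seeded 18 h, dye-loaded 1 h at 37 C and given compound for 5 min at RT, then acetylcholine was added at 50nM. FDSS fluorescence was read 3 min; 15 concentrations, three runs.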

Assay [13] shares this target. The experiment in a line: Cholinergic receptor muscarinic 1 (CHRM1) small molecule agonists, cell-based qHTS assay (AID 1963589). Further: nearly all actives have a fitted effect of over 35% in size. The gist of the method:
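Agonist-mode qHTS in CHO cells stably carrying human muscarinic M1. Intracellular calcium is tracked by fluorescence every second after compound transfer; each compound runs at 15 concentrations in three independent runs.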

Assay [14] in a line: cAMP Responsive Elements (CRE) small molecule antagonists, cell-based qHTS assay (AID 1963591; active means well fitted inhibition curve with a large enough effect in the signal ratio in the repeat runs, not every such curve was filed as active; the % refers to the signal ratio). The gist of the method: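 Antagonist mode: test compounds are co-incubated with the adenylyl cyclase activator NKH477 (0.25 uM final) on CRE-bla HEK293T cells for 3 h at 37 °C, followed by LiveBLAzer substrate loading.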
The target of assay [15] is Beta-2 adrenergic receptor (Homo sapiens) (UniProt P07550). Nature of the assay: Adrenergic beta2 receptor (ADRB2) small molecule antagonists, cell-based qHTS assay (AID 1963592). Further: series mostly up to about 92 µM; nearly all actives have a fitted effect of over 50% in size. The gist of the method: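 Cells (CHO, stable ADRB2 overexpression) incubated 18-20hr at 37C; compounds added from DMSO; agonist mix (1nM isoproterenol, 100uM IBMX, 25uM Ro-20-1724) added; 0.5hr RT; d2-cAMP and anti-cAMP-cryptate added; 1hr RT; 665/615 nm read.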
Sequence of Beta-2 adrenergic receptor (Homo sapiens) (P07550 whole entry, looked up): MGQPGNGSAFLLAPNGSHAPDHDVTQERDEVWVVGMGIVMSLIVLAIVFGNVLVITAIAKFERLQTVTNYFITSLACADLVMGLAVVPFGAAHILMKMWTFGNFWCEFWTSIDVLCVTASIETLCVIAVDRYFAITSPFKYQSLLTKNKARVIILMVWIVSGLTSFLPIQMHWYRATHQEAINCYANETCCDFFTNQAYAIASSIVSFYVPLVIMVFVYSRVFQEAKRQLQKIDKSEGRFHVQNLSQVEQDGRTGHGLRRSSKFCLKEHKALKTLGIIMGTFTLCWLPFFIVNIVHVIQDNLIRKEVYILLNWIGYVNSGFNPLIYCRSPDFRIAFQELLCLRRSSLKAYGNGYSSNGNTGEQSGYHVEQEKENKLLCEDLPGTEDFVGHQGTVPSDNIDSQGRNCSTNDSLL

Assay [16] has as its target D(2) dopamine receptor (Homo sapiens) (UniProt P14416). The experiment in a line: Dopamine D2 receptor (DRD2) small molecule agonists, cell-based qHTS assay (AID 1963594). Further: nearly all actives have a fitted effect of over 35% in size. The gist of the method: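 cAMP accumulation in DRD2-HEK293 cells measured by HTRF after 1 h detection; compounds added 10 min before NKH477 (200nM […]) forskolin-analogue stimulation, 30 min at room temperature, with Ro20-1724 present at 0.1 mM final.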

Assay [17] has the same target. Nature of the assay: Dopamine D2 receptor (DRD2) small molecule antagonists, cell-based qHTS assay (AID 1963595; active means well fitted inhibition curve with a large enough effect in the signal ratio in the repeat runs, with a control signal flat; the % refers to the signal ratio). The gist of the method:
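Antagonism was scored as restored cAMP in HEK293-DRD2 cells. These cells were stimulated with 200 nM NKH477 and 12 nM quinpirole for 30 min at room temperature, in the presence of 0.1 mM Ro20-1724.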

Assay [18] has as its target 5-hydroxytryptamine receptor 2A (Homo sapiens) (UniProt P28223). The experiment in a line: 5-hydroxytryptamine receptor 2A (HTR2A) small molecule antagonists, cell-based qHTS assay (AID 1963586). Further: nearly all actives have a fitted effect of over 45% in size. The gist of the method: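 Antagonist-mode intracellular calcium assay: DOI (4 nM) added after 5 min compound pre-incubation at room temperature to dye-loaded HTR2A-CHO cells. Fluorescence followed for 3 min, sampled every second.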

Assay [19] can be described thus: cAMP Responsive Elements (CRE) small molecule agonists, cell-based qHTS assay (AID 1963590). The gist of the method: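 Agonist mode qHTS in CRE-bla HEK 293T cells: compounds dosed from DMSO for 3 h at 37 C/5% CO2, followed by LiveBLAzer B/G FRET substrate for 2 h at room temperature.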

Values without a mark were called inactive. Results filed as inconclusive are left out. The source made the active and inactive calls. Unless noted, the call rests on the fitted dose curve.

Sequence of Muscarinic acetylcholine receptor M1 (Homo sapiens) (P11229 whole entry, looked up): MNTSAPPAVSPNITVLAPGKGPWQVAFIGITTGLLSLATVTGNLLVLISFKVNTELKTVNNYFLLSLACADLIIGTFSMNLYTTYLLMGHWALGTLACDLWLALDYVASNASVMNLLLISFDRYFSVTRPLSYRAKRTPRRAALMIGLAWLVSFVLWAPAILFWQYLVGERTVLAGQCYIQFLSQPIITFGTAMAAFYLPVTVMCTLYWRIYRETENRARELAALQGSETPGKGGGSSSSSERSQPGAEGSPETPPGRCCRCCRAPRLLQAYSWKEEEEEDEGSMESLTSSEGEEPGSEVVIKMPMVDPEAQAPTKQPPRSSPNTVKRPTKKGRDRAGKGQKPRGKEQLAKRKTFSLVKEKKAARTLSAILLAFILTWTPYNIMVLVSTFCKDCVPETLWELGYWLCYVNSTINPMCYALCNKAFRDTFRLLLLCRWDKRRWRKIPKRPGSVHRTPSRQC
Sequence of Gonadotropin-releasing hormone receptor (Homo sapiens) (P30968 whole entry, looked up): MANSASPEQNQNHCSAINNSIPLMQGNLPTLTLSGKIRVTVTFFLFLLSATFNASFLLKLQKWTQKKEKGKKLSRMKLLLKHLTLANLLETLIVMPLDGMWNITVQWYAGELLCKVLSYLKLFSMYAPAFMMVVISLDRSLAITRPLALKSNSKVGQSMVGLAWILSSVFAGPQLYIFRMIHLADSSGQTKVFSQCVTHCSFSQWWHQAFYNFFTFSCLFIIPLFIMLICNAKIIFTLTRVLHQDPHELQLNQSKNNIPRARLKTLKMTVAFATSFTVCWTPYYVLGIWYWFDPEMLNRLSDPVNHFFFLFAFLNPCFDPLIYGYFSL
Sequence of 5-hydroxytryptamine receptor 2A (Homo sapiens) (P28223 whole entry, looked up): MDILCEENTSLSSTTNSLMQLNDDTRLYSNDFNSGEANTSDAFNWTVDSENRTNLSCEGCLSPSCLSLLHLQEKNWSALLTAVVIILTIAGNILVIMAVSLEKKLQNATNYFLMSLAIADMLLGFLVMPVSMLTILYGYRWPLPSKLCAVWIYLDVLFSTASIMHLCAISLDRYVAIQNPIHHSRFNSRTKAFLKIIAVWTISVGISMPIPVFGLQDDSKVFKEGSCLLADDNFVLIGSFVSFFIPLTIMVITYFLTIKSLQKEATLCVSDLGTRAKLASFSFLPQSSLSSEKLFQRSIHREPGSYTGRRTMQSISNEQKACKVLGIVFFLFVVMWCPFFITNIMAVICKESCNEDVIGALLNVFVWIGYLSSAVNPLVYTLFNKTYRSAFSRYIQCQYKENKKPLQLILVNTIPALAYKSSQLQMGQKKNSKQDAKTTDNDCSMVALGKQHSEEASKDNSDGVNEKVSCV
Sequence of D(2) dopamine receptor (Homo sapiens) (P14416 whole entry, looked up): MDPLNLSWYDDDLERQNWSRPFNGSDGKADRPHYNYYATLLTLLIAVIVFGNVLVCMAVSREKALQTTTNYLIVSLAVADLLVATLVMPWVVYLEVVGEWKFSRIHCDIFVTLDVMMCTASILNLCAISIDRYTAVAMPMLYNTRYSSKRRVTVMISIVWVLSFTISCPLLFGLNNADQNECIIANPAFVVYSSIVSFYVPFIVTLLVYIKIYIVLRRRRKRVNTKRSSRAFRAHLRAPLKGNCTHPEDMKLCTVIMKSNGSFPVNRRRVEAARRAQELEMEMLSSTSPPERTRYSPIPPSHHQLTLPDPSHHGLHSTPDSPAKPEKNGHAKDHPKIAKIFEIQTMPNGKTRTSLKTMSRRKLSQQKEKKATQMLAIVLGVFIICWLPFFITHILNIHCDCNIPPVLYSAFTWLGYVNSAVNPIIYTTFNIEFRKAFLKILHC

Regarding `c1ccc(SSc2ccccc2)cc1`, the Potency entry in assay [1], in assay [3], in assay [6], in assay [7], in assay [8] and in assay [9] was “inactive” in each case. Also, the Potency result in [10], in [11], in assay [12], in assay [13], in assay [14] and in assay [15] was “inactive” throughout. In addition, the Potency result in assay [16] and in assay [17] was “inactive” each time. Also, in assay [2], the Potency was 27.5 µM (active). Moreover, the outcome in assay [4] and in assay [5] was inactive.

For the compound `CC(C)(C)c1cc(CCC(=O)OCCSCCOC(=O)CCc2cc(C(C)(C)C)c(O)c(C(C)(C)C)c2)cc(C(C)(C)C)c1O`, the Potency entry in assay [1], in assay [2], in assay [3], in assay [6], in assay [7] and in [8] was “inactive” in each case. For the same compound, the Potency result in assay [9], in assay [10], in [18], in assay [11], in [12] and in assay [13] was “inactive” each time. For the same compound, the Potency entry in assay [15], in [16] and in [17] was “inactive” each time. For the same compound, the result in assay [4] and in assay [5] was inactive.

`CC(C)(C)C(=O)C(=O)O`: the Potency result in assay [1], in [2], in assay [3], in assay [6], in assay [7] and in assay [8] was “inactive” throughout. In addition, the Potency result in assay [9], in [10], in assay [18], in [11], in [13] and in [19] was “inactive” throughout. Besides, the Potency result in assay [14], in assay [15], in assay [16] and in assay [17] was “inactive” in each case. The outcome in [4] and in assay [5] was inactive.

For the compound `CCOC(=O)CCC(=O)OCC`, the Potency result in assay [1], in assay [2], in assay [3], in assay [6], in [7] and in assay [8] was “inactive” throughout. Moreover, the Potency result in assay [9], in assay [10], in assay [18], in assay [11], in assay [12] and in [13] was “inactive” each time. In addition, the Potency entry in assay [19], in [15], in assay [16] and in [17] was “inactive” in each case. The result in assay [4] and in assay [5] was inactive.

On to `OCCN(CCO)c1ccccc1`, for which the Potency entry in assay [1], in assay [2], in [3], in assay [6], in assay [7] and in assay [8] was “inactive” throughout. For the same compound, the Potency result in [9], in assay [10], in [18], in [11], in [12] and in assay [13] was “inactive” throughout. Besides, the Potency entry in assay [14], in assay [16] and in assay [17] was “inactive” in each case. For the same compound, the outcome in assay [4] and in [5] was inactive.

On to `CCCCCCCCCC#N`, for which the Potency entry in assay [1], in assay [3], in [6], in assay [7], in [9] and in assay [10] was “inactive” throughout. Besides, the Potency result in assay [18], in assay [11], in [12], in assay [19], in [15] and in [16] was “inactive” each time. Also, the Potency entry in [17] is “inactive”. In addition, the Potency in [2] is 68.2 µM (active); in assay [8] it was 11.4 µM (active). In addition, the result in [4] and in [5] was inactive.

`O=C(/C=C/c1ccccc1)OCCCc1ccccc1`: the Potency entry in assay [1], in assay [2], in assay [3], in assay [6], in assay [7] and in assay [8] was “inactive” throughout. Also, the Potency entry in [9], in assay [10], in assay [18], in [11], in assay [12] and in [13] was “inactive” each time. For the same compound, the Potency result in assay [19], in assay [15] and in assay [16] was “inactive” each time. In addition, the outcome in assay [4] and in assay [5] was inactive.
